From PubChem BioAssay come the findings set out here.

A number with no mark means an inactive call. The source made the active and inactive calls.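 How the source made its calls: active means thallium flux through the channel raised or lowered by more than 3 SD from vehicle-only wells, actives on both sides; inactive means the rest.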

What all share (test): BK channel mutant inhibitors and activators – cell-based, U2OS BacMam, thallium flux, beta subunits, selectivity assay, profiling panel (AID 1259406);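 further: initial slope of Thallos dye fluorescence rise after thallium is added; log ratio against the mean of 0.3% DMSO vehicle wells on the same plate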
For experiment [1], the system named is F380Y. The note with it: U2OS BacMam BK variants, at 30 µM.
For experiment [2], the system named is F380Y/beta1. The note with it: U2OS BacMam BK variants, at 30 µM.
Experiment [3] has as its system F380Y/beta2Delta. The note with it: U2OS BacMam BK variants, at 30 µM.
Experiment [4] has as its system F380Y/beta4. Conditions: U2OS BacMam BK variants, at 30 µM.
In experiment [5] the target is Calcium-activated potassium channel subunit alpha-1 (Homo sapiens) + Leucine-rich repeat-containing protein 26 (Homo sapiens) (UniProt Q12791+Q2I0M4). Conditions: U2OS BacMam BK variants, F380Y/Slo1WT/gamma1, at 30 µM.
Chain of Calcium-activated potassium channel subunit alpha-1 (Homo sapiens) + Leucine-rich repeat-containing protein 26 (Homo sapiens) (Q2I0M4 whole entry, looked up, one chain of several): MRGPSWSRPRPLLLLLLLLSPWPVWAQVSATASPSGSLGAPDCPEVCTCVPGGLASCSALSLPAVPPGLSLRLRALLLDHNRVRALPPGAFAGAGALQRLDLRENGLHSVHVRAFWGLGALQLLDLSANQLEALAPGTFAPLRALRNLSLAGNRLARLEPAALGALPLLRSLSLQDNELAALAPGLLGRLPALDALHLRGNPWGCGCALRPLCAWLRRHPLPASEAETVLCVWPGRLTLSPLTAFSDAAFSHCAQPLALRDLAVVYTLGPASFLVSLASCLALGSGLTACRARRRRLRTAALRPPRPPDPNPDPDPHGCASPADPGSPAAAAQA
Experiment [6] relates to R275C. Conditions: U2OS BacMam BK variants, at 30 µM.
In experiment [7] the test system is R275C/beta1. The note with it: U2OS BacMam BK variants, at 30 µM.
The test system of experiment [8] is R275C/beta2Delta. The note with it: U2OS BacMam BK variants, at 30 µM.
In experiment [9] the test system is R275C/beta4. Conditions: U2OS BacMam BK variants, at 30 µM.
Experiment [10] deals with R275C/Slo1WT/beta2. The note with it: U2OS BacMam BK variants, at 30 µM.

Consider `O=[N+]([O-])c1cnc(Sc2nccc(-c3cccnc3)n2)s1`, for which the log fold change Tl+ flux in experiment [1] was -0.00331; in experiment [2], 0.0246; in experiment [3] it was -0.0191; in experiment [4] it was 0.00729; in [5], -0.074; in [6], 0.0275. In addition, the log fold change Tl+ flux was 0.026 in [7], -0.0186 in experiment [8], 0.0146 in [9] and -0.0189 in experiment [10].

Turning to `CC(C)c1ccc(NC(=S)NC2CC3CC2C2C=CCC32)cc1` (stereo not given), the log fold change Tl+ flux was 0.00954 in experiment [1]; -0.00688 in [2]; -0.0661 in experiment [3]; -0.422 (active) in experiment [4]; -0.206 (active) in [5]; -0.205 (active) in experiment [6]. The log fold change Tl+ flux was -0.152 (active) in [7], -0.109 (active) in experiment [8], -0.11 (active) in experiment [9] and -0.0657 in experiment [10].

On to `CC(C)(C)OC(=O)N1CCC(c2nc(-c3ccc(Cl)s3)cs2)CC1`, for which the log fold change Tl+ flux was 0.0108 in [1]; 0.0589 in experiment [2]; -0.0352 in [3]; -0.0115 in [4]; -0.0565 in experiment [5]; -0.00778 in [6]. Further, the log fold change Tl+ flux in experiment [7] was 0.0364; in [8], 0.0302; in experiment [9] it was 0.0463; in experiment [10], 0.0374.

Take `CCCCCCCCCCCCSC(=S)Nc1ccc(Br)c(C)c1`: the log fold change Tl+ flux is -0.0409 in experiment [1]; -0.00527 in experiment [2]; -0.0326 in experiment [3]; -0.000986 in experiment [4]; -0.031 in experiment [5]; 0.0399 in experiment [6]. The log fold change Tl+ flux in experiment [7] is 0.0206; in experiment [8] it was -0.028; in experiment [9], 0.0416; in experiment [10] it was 0.0211.

Turning to `CC(c1ccccc1)n1c(SCc2cc(=O)oc3cc(O)ccc23)n[nH]c1=O` (stereo not given), the log fold change Tl+ flux in experiment [1] was -0.0609; in [2], 0.00559; in [3] it was 0.0151; in [4], 0.0558; in experiment [5], 0.0977; in [6], 0.0366. Moreover, the log fold change Tl+ flux in experiment [7] was 0.0338; in [8], 0.123 (active); in [9], 0.102 (active); in experiment [10], -0.0189.

As for `O=C(O)CSCC(=O)Nc1ccc(-c2nc3ccccc3s2)cc1`, the log fold change Tl+ flux was -0.0115 in [1]; 0.19 (active) in experiment [2]; -0.0257 in experiment [3]; -0.0352 in experiment [4]; 0.126 (active) in [5]; 0.0193 in experiment [6]. The log fold change Tl+ flux was 0.0504 in [7], 0.0724 in [8], 0.0271 in experiment [9] and -0.022 in experiment [10].

As for `CCOC(=O)C(C)Oc1ccc(NS(=O)(=O)c2cc(OC)ccc2OC)cc1Cl` (stereo not given), the log fold change Tl+ flux in experiment [1] is -0.0459; in experiment [2] it was -0.0343; in [3], -0.0957; in experiment [4], -0.104 (active); in experiment [5], -0.0848; in experiment [6], -0.0618. Besides, the log fold change Tl+ flux is 0.0118 in [7], -0.0738 in [8], -0.0156 in [9] and -0.0391 in experiment [10].

Take `COc1ccc(CCN=Cc2ccccn2)cc1OC`: the log fold change Tl+ flux in [1] is -0.038; in experiment [2], 0.0306; in experiment [3], 0.00295; in experiment [4], -0.00225; in experiment [5], -0.032; in [6], -0.0485. The log fold change Tl+ flux was -0.0399 in [7], -0.0772 in [8], -0.0204 in experiment [9] and -0.00322 in experiment [10].

Turning to `COc1cccc(CC(=O)NC2CCN(c3nccc(C(F)(F)F)n3)CC2)c1`, the log fold change Tl+ flux was -0.0079 in experiment [1]; -0.0102 in [2]; 0.00797 in experiment [3]; -0.0197 in experiment [4]; -0.0334 in [5]; -0.0558 in experiment [6]. Further, the log fold change Tl+ flux was -0.0259 in [7], -0.00912 in experiment [8], 0.0415 in experiment [9] and 0.0233 in [10].

Take `Cc1nn(C)c2ncc(C(N)=O)c(Oc3ccc(Cl)cc3)c12`: the log fold change Tl+ flux in experiment [1] was -0.00628; in experiment [2] it was -0.0132; in experiment [3] it was 0.0115; in experiment [4], 0.049; in [5], 0.0214; in experiment [6] it was -0.017. The log fold change Tl+ flux in experiment [7] is 0.00427; in [8] it was 0.0253; in experiment [9] it was -0.0279; in experiment [10], -0.0474.

In the case of `O=S(=O)(Oc1ccc(F)cc1F)c1cccc(S(=O)(=O)Oc2ccc(F)cc2F)c1`, the log fold change Tl+ flux is -0.193 (active) in experiment [1]; -0.0152 in experiment [2]; 0.00173 in experiment [3]; -0.485 (active) in experiment [4]; -0.264 (active) in experiment [5]; -0.229 (active) in [6]. Further, the log fold change Tl+ flux in [7] is -0.209 (active); in experiment [8], -0.0138; in [9] it was -0.144 (active); in [10], -0.0996.

Consider `O=C(O)c1ccccc1C(=O)NCc1ccccc1OC(F)(F)F`, for which the log fold change Tl+ flux is -0.05 in experiment [1]; -0.0181 in experiment [2]; -0.0248 in [3]; 0.0063 in experiment [4]; -0.076 in [5]; -0.0155 in [6]. For the same compound, the log fold change Tl+ flux in experiment [7] is -0.0505; in experiment [8], -0.0385; in experiment [9] it was -0.0255; in experiment [10], 0.0015.
